# Unmarked numbers belong to inactive results. Results filed as inconclusive are left out. Where a call stands in place of a potency, no number is given. Active and inactive are the calls of the source. Calls come from the whole dose curve; as a rule, active = well fitted curve in the direction sought with a large enough effect in the repeat runs; inconclusive = weak or mixed curves; inactive = no such curve, though single readings can be large; an effect the other way counts as inactive or inconclusive.
# Columns and labels:
# [1] = A CellTox Green Cytotoxicity Assay to monitor cytotoxicity in HepG2 cells - 0 hour (AID 1224882); note: nearly all actives have a fitted effect of over 35% in size
# Summary of the method: (§1)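 Nonlytic assay: viable cells exclude the dye, so fluorescence scales with cell death. HepG2 at 600 cells/well, compounds added after 5 h, signal read across 40 h.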
# [2] = A CellTox Green Cytotoxicity Assay to monitor cytotoxicity in HepG2 cells - 32 hour (AID 1224883); note: nearly all actives have a fitted effect of over 50% in size; note: potency is the fitted concentration of half-maximal effect
# Summary of the method: as §1
# [3] = A CellTox Green Cytotoxicity Assay to monitor cytotoxicity in HEK293 cells - 8 hour (AID 1224884); note: nearly all actives have a fitted effect of over 35% in size; note: potency is the fitted concentration of half-maximal effect
# Summary of the method: (§2)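 Seeding of HEK293 cells together with cytotoxicity dye preceded a 5 h incubation at 37 C/5% CO2. Test compounds in DMSO were then added and fluorescence monitored across 40 h.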
# [4] = qHTS RealTime-Glo MT Cell Viability Assay in HepG2 cells - 16 hour (AID 1224885); note: nearly all actives have a fitted effect of over 50% in size; note: potency is the fitted concentration of half-maximal effect
# Summary of the method: (§3)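 qHTS, HepG2, 600 cells/well, RealTime-Glo (NanoLuc + prosubstrate) added with cells; 5 h preincubation; DMSO compound addition; 37 C; luminescence at 0/8/16/24/32/40 h.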
# [5] = qHTS RealTime-Glo MT Cell Viability Assay in HEK293 cells - 24 hour (AID 1224886); note: nearly all actives have a fitted effect of over 50% in size; note: potency is the fitted concentration of half-maximal effect
# Summary of the method: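 Assay medium contained NanoLuc luciferase plus cell-permeant prosubstrate, added with HEK293 cells at 600 cells/well. After 5 h at 37 C/5% CO2 compounds were added; plates stayed at 37 C for 40 h with serial luminescence reads.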
# [6] = qHTS RealTime-Glo MT Cell Viability Assay in HEK293 cells - 8 hour (AID 1224887); note: nearly all actives have a fitted effect of over 50% in size; note: potency is the fitted concentration of half-maximal effect
# Summary of the method: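 Tox21 screen in HEK293 using RealTime-Glo MT chemistry, with cells and reagent co-dispensed. Luminescence proportional to viable cell number was captured at intervals during 40 h compound exposure at 37 C.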
# [7] = A CellTox Green Cytotoxicity Assay to monitor cytotoxicity in HEK293 cells - 16 hour (AID 1224888); note: nearly all actives have a fitted effect of over 35% in size
# Summary of the method: as §2
# [8] = qHTS RealTime-Glo MT Cell Viability Assay in HepG2 cells - 0 hour (AID 1224889); note: nearly all actives have a fitted effect of over 50% in size; note: potency is the fitted concentration of half-maximal effect
# Summary of the method: as §3
# [9] = A CellTox Green Cytotoxicity Assay to monitor cytotoxicity in HepG2 cells - 8 hour (AID 1224890); note: nearly all actives have a fitted effect of over 45% in size; note: potency is the fitted concentration of half-maximal effect
# Summary of the method: as §1
Structure (SMILES),Potency [1],Potency [2],Potency [3],Potency [4],Potency [5],Potency [6],Potency [7],Potency [8],Potency [9]
CC(C)[C@H](C(=O)OC(C#N)c1cccc(Oc2ccccc2)c1)c1ccc(OC(F)F)cc1 (some centres undefined),inactive,inactive,inactive,inactive,inactive,inactive,inactive,inactive,inactive
CCCOCC(=Nc1ccc(Cl)cc1C(F)(F)F)n1ccnc1,inactive,43.6 µM (active),54.9 µM (active),–,43.6 µM (active),43.6 µM (active),–,inactive,–
BrCC(Br)c1ccccc1 (centres undefined),inactive,inactive,inactive,inactive,inactive,inactive,inactive,inactive,inactive
CC(=O)Nc1ccc2c(c1)Cc1ccccc1-2,inactive,inactive,inactive,inactive,inactive,inactive,–,inactive,inactive
O=c1c(C2CC(c3ccc(-c4ccc(Br)cc4)cc3)Cc3ccccc32)c(O)sc2ccccc12 (centres undefined),inactive,inactive,inactive,–,inactive,inactive,inactive,6.74 µM (active),–
CCc1cc(C)cc(CC)c1-c1c(OC(=O)C(C)(C)C)n2n(c1=O)CCOCC2,inactive,inactive,inactive,inactive,inactive,inactive,inactive,inactive,inactive
COP(=O)(OC)SCn1c(=O)oc2cc(Cl)cnc21,inactive,inactive,inactive,inactive,–,inactive,inactive,inactive,inactive
ClC(Cl)=C(c1ccc(Cl)cc1)c1ccc(Cl)cc1,inactive,inactive,inactive,inactive,–,–,inactive,inactive,inactive
S=C(SSC(=S)N1CCCCC1)N1CCCCC1,inactive,0.19 µM (active),inactive,–,13.4 µM (active),–,inactive,inactive,–
CCCCOP(=O)(CCCC)OCCCC,inactive,inactive,inactive,inactive,–,–,inactive,inactive,inactive
CC(C)CBr,inactive,inactive,inactive,–,inactive,inactive,inactive,inactive,inactive
O=[N+]([O-])c1cc(Cl)ccc1Cl,inactive,inactive,inactive,inactive,inactive,inactive,inactive,inactive,inactive
FC(Cl)(Cl)Cl,inactive,inactive,inactive,inactive,inactive,inactive,inactive,inactive,inactive
Clc1ccc(Oc2ccccc2)cc1,inactive,inactive,inactive,inactive,–,inactive,inactive,inactive,inactive
Fc1cccc(Cl)c1CCl,inactive,inactive,inactive,inactive,inactive,–,inactive,inactive,inactive
OC(Cc1ccccc1Cl)(Cn1cncn1)C1(Cl)CC1 (centres undefined),inactive,inactive,inactive,–,54.9 µM (active),–,inactive,24.5 µM (active),inactive
O=CC(Br)(Br)Br,inactive,38.8 µM (active),inactive,48.8 µM (active),2.45 µM (active),inactive,inactive,inactive,inactive
C[C@]12CC[C@H]3[C@@H](CCC4=CC(=O)CC[C@@]43C)[C@@H]1CC[C@@H]2O,inactive,inactive,inactive,inactive,54.6 µM (active),–,inactive,21.7 µM (active),inactive
CCCCCCCCc1ccc(O)cc1,inactive,42.7 µM (active),43.9 µM (active),–,4.93 µM (active),6.76 µM (active),–,inactive,17.5 µM (active)
CC(C)[C@H](C(=O)O[C@H](C#N)c1cccc(Oc2ccccc2)c1)c1ccc(Cl)cc1,inactive,inactive,inactive,inactive,–,–,inactive,–,–
C[C@]12CC[C@H](O)C[C@H]1CC[C@@H]1[C@@H]2C[C@@H](O)[C@]2(C)[C@@H](C3=CC(=O)OC3)CC[C@]12O,inactive,inactive,inactive,inactive,0.616 µM (active),inactive,–,inactive,inactive
N#CCCO,inactive,inactive,inactive,inactive,inactive,inactive,inactive,inactive,inactive
ClC1=C(Cl)[C@]2(Cl)[C@H]3[C@H]([C@H]4C=C[C@H]3C4)[C@@]1(Cl)C2(Cl)Cl,inactive,inactive,inactive,inactive,inactive,–,inactive,inactive,inactive
